Laboratory results reported in PubChem BioAssay (NCI).
Compounds without any hit were thinned out: in the full panel of roughly 83,000, 20% have a hit.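 Compound tested at a single concentration for 48 hours in 96-well plates; a percent growth value below 10 was scored as active.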 A number with no mark means an inactive call. Activity calls are given as the source filed them.

The molecules below were run on MDA-MB-468 breast (assay: NCI-60 one-dose screen, 48 h (100 = growth as untreated, 0 = no growth, -100 = all killed)). Settings: 10 µM unless noted.
`CC1=C([Se]CC(OC(=O)[C@@H](CO)NC(=O)OC(C)(C)C)C(=O)NCCCCCC(=O)OCc2ccccc2)C(=O)c2ccccc2C1=O` (stereo not given in full) was tested, and the growth was -83.7% (active).
`CN1CCN(c2ccc3c(C(N)=O)c(NC(=O)c4ccc(C(C)(C)C)cc4)sc3c2)CC1` showed a growth of 90.7%.
`COc1cc(C(=O)N(C(C)C)C2CCCCC2)cc(OC)c1OC` was tested, and the growth was 89.8%.
For `O=S(=O)(NCCCNc1nccc(-c2[nH]c(-c3ccccc3)nc2-c2ccc(Cl)c(O)c2)n1)c1cccc(F)c1`, the growth was 50.9%.
With `CC(=O)Nc1ccc(C(=O)Nc2cc(-c3ccccc3)ccc2N)cc1` the growth was 110%.
Work on `Cc1nn(-c2ccccc2)c2nc3nc4c(c(N)c3c(-c3ccc(Cl)cc3)c12)CCCC4` yielded a growth of 104%.
In the case of `CN1CCN(CCCNc2nccc(-c3c(-c4ccc(F)c(O)c4)nc4sccn34)n2)S1(=O)=O`, the growth is reported as 92.9%.
`CC(=O)c1c([Si](C)(C)C)c2cc(C#N)ccn2c1C(=O)c1ccc(Br)cc1` showed a growth of 79.9%.
In the case of `CC/C(=C\c1ccc(N(C)C)cc1)c1nc2ccccc2c(=O)[nH]1`, the growth is reported as 91.4%.
In the case of `CC(C)n1cnc2c(Nc3cccc(Cl)c3)nc(N[C@H]3CCCC[C@@H]3N)nc21`, the growth is reported as 20%.
`O=C(Nc1ccc(Cl)cc1Cl)Nc1ccc(-c2cccnc2)cc1N1CCC(CO)CC1` was tested, and the growth was 23%.
Molecule `CNC(=O)c1cc(N2CCc3cc(NC(=O)Nc4ccc(N5CCN(C)CC5)c(C(F)(F)F)c4)ccc32)ccn1` has a growth of 77.9%.
In the case of `COc1ccccc1C(=O)CSc1nc(Nc2ccc(S(N)(=O)=O)cc2)c2ccccc2n1`, the growth is reported as 99.7%.
With `O=C(Nc1ccccc1O)c1ccc(CNc2ccnc(C(F)(F)F)c2)cc1` the growth was 90.7%.
In the case of `Cc1cc(Br)c2nsnc2c1[N+](=O)[O-]`, the growth is reported as -24.6% (active).
`CCN(CC)c1ccc(C=O)c(OCc2cn(CC(=O)Nc3ccc(Cl)cc3)nn2)c1` was tested, and the growth was 63.5%.
In the case of `O=C1Nc2cc(OC(F)(F)F)ccc2Oc2ccc(-c3ccnc(N4CC[C@H](O)C4)c3)cc21`, the growth is reported as -28.9% (active).
In the case of `O=C1Nc2ccccc2C12CC(c1ccccc1)=NN2` (stereo not given), the growth is reported as 66.4%.
With `CCOC(=O)c1cc2c(n1Cc1cccc(OC)c1)-c1oncc1CC2` the growth was -2.28% (active).
Work on `CCOC(=O)CNS(=O)(=O)CC(=O)c1ccccc1` yielded a growth of 54.1%.
Work on `S=C(Nc1ccc(-c2nc(N3CCOCC3)c3cccn3n2)cc1)Nc1cccnc1` yielded a growth of 34.8%.
`COc1cccc(NC(=O)c2c(-c3ccccc3)c(-c3ccccc3)n[nH]c2=O)c1` was tested, and the growth was 92.4%.
With `COc1ccc(S(=O)(=O)NCCNc2nccc(-c3c(-c4cccc(F)c4)nc4sccn34)n2)cc1` the growth was 23.3%.
`Nc1ccccc1SC1CC(=O)N(c2ccc(I)cc2)C1=O` (stereo not given) showed a growth of 121%.
`CCN1C(=O)c2ccc3c4c(ccc(c24)C1=O)C(=O)N(CCCNCc1ccccc1OC)C3=O` was tested, and the growth was -71.4% (active).
`NNC(=O)Oc1c(Cl)cc(Cl)cc1[N+](=O)[O-]` showed a growth of 112%.
`CCC1=C[C@@H]2C[C@]3(C(=O)OC)c4[nH]c5ccccc5c4CC[N@+](CC(=O)Nc4cc5c(cc4OC)N(C)[C@H]4[C@@](O)(C(=O)OC)[C@H](OC(C)=O)[C@]6(CC)C=CCN7CC[C@]54[C@@H]76)(C2)[C@H]13` gave a growth of 111%.
For `CO[C@H]1C[C@@H]2CC[C@@H](C)[C@@](O)(O2)C(=O)C(=O)N2CCCC[C@H]2C(=O)O[C@H]([C@H](C)C[C@@H]2CC[C@@H](O)[C@H](OC)C2)CC(=O)[C@H](C)/C=C(\C)[C@@H](O)[C@@H](OC)C(=O)[C@H](C)C[C@H](C)\C=C/C=C/C=C/1C`, the growth was 1.57% (active).
`CN1CCN(c2ccc3cc(-c4nc5ccccc5[nH]4)c(=O)oc3c2)CC1` gave a growth of 68.3%.
`Oc1c(CN2CCCC2)cc(CSCc2ccccc2)c2cccnc12` was tested, and the growth was -33.1% (active).
Work on `Cc1csc(-c2nnc(Nc3ccc(Oc4ncccc4-c4ccnc(N)n4)cc3)c3ccccc23)c1` yielded a growth of 41.6%.
With `N#Cc1c(NC(=O)NCc2ccccc2)sc2c1CCCC2` the growth was -33.5% (active).
`CCCCCCCCCCCCCCn1c2ccccc2c2c3c(c4c5cc(OC)ccc5oc4c21)C(=O)NC3=O` gave a growth of 106%.
`O=S(=O)(O)C(C(I)I)S(=O)(=O)O` was tested, and the growth was 95.9%.
In the case of `COc1cc2c(cc1OCCCOC1=C=C=C(c3ccc4c(c3)c3cc(-c5ccc(OCCCOc6cc7c(cc6OC)C(=O)N6CCC[C@H]6C=N7)cc5)ccc3n4S(=O)(=O)c3ccc(C)cc3)C=C1)N=C[C@@H]1CCCN1C2=O`, the growth is reported as -17% (active).
